Hits are enriched below; roughly 3.9% of the tested compounds scored in any of these assays.
CCHF vOTU inh = CCHFV vOTU protease inhibition; inhibition, % at 11.5 µM; 370,000 tested, 0.55% active; Pep-AMC fluorescence; in the data active means inhibition above about 30%; further: 0% = vehicle wells with enzyme and 100% = no enzyme wells
Autofluor counter = flagged as autofluorescent in microsphere protease counterscreen; compound autofluorescence counterscreen, microsphere flow cytometry; stronger effect = higher value; fluorescence intensity (no concentration beside the values); 360,000 tested, 3.1% active; in the data active means fluorescence intensity above about 16000; inconclusive means no clear call, values can overlap the other calls
Anthrax LF prot = anthrax lethal factor protease inhibition; multiplex microsphere protease cleavage assay, LF; 360,000 tested, 0.12% active; inhibition, % at 10 µM; P15917; AID 588501; further: plate controls were buffer without enzyme for full effect and enzyme alone for no effect
Target sequence (P15917 whole entry, looked up): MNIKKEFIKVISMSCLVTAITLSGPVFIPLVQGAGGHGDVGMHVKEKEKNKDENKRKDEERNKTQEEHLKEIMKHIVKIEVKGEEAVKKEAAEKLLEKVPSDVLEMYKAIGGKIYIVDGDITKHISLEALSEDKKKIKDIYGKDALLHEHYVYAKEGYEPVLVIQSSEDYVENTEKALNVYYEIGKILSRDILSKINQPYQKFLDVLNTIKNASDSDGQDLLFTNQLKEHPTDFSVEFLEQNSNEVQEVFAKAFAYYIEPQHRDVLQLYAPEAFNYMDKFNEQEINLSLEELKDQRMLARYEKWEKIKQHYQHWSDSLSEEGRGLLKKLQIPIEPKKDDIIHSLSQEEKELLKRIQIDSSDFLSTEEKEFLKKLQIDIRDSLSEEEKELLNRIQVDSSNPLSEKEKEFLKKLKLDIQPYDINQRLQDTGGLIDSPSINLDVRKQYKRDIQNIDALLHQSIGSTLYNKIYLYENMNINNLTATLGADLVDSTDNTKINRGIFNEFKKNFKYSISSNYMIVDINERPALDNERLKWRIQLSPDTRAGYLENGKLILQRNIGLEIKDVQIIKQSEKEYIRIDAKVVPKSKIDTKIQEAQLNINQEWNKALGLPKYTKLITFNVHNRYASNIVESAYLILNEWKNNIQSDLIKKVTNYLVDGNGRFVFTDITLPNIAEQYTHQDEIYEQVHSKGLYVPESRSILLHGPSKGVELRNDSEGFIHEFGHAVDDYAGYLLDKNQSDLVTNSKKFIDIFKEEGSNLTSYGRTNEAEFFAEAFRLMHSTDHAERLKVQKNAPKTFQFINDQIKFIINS
BoNT A protease = BoNT A light chain protease inhibition | multiplex microsphere protease substrate cleavage, flow cytometry | inhibition, % at 10 µM | 360,000 tested, 0.17% active; further: plate controls were buffer without enzyme for full effect and enzyme alone for no effect
3CLpro inhibitor = SARS-CoV 3CLpro protease inhibition; P0C6X7; recombinant SARS-CoV 3CLpro, quenched FRET peptide cleavage; inhibition, % at 6 µM; 290,000 tested, 0.14% active; AID 1706; in the data active means inhibition above about 12%
BoNT F protease = inhibitors of Botulinum neurotoxin F light chain protease; AID 588497; inhibition, % at 10 µM; Multiplex microsphere protease cleavage assay, flow cytometry; 360,000 tested, 0.22% active; in the data active means inhibition above about 35%, passing the limit was not always enough; inconclusive means no clear call, values can overlap the other calls; further: plate controls were buffer without enzyme for full effect and enzyme alone for no effect
* marks the source's active call; other numbers are inactive results; ? = inconclusive; . = no result given. Unless noted, no stated cut-off is given here; in the data, active means inhibition above about 30%; inconclusive means no clear call, values can overlap the other calls; inactive means below that.

SMILES	CCHF vOTU inh	Autofluor counter	Anthrax LF prot	BoNT A protease	3CLpro inhibitor	BoNT F protease
COC(=O)[C@]12C[C@H](CC(=O)NCc3ccccc3)C(=O)N(Cc3ccc(Cl)cc3Cl)C1=C[C@H](C1CCCC1)O[C@@H]2C	12.7	.	.	.	.	.
O=C(O)CCC(=O)Nc1ccc(Oc2ncnc3cc(Cl)ccc23)nc1	-2.5	3429	?	8.9	3.0	40.2*
O=[N+]([O-])c1cc([N+](=O)[O-])c(Oc2cc(F)cc(F)c2)cc1NN1CCCCC1	0.6	4171	-4.7	-0.4	.	-0.8
Cn1nnnc1SCc1cccc(CSc2nnnn2C)n1	-9.6	15289	-7.8	3.2	1.9	3.6
O=C1CCCC2=C1C(c1cccs1)Nc1ccc3ncccc3c12 (centres undefined)	-4.4	23605*	2.7	?	-2.7	-1.0
Cc1cc(C(=O)O[C@@H]2CCC[C@@]3(C(=O)N(Cc4ccccc4)c4ccccc43)[C@H]2NC(=O)CCc2ccccc2)no1	13.2	.	.	.	.	.
CCn1ncc(/C=C/C(=O)Nc2c(C)nn(CC)c2C)c1C	-1.9	20272*	0.3	1.1	2.2	2.0
CCOC(=O)c1ncn2c1C(=O)OC2(C)C	-3.8	19113*	0.9	?	2.4	1.6
O=C(CN1CCCC1)Nc1cccc(Cl)c1Cl	6.6	3964	-9.6	5.2	-3.0	?
CC(C)(C)c1ccc(S(=O)(=O)/N=C2\C=C(NS(=O)(=O)c3ccccc3)C(=O)c3ccccc32)cc1	54.4*	5645	-3.6	-0.5	6.9	-3.1
CC1Cc2ccccc2N1C(=O)CSc1nnc(-c2ccc(S(=O)(=O)N3CCCC3)cc2)o1 (centres undefined)	-6.7	20428*	-0.8	?	2.4	-4.1
Nc1nc(CN2CCN(Cc3ccccc3)CC2)nc(Nc2ccccc2)n1	-4.5	19782*	0.2	7.0	-1.4	9.0
COc1nc(-c2cccs2)cc(-c2ccc(C)cc2)c1C#N	4.2	21880*	-3.1	5.1	-3.9	5.2
CC1CCCN(Cc2c(O)ccc3c(=O)c(-c4nc5ccccc5s4)c(N)oc23)C1 (centres undefined)	4.1	25322*	-3.9	?	2.0	-10.2
CCOC(=O)C1=C(C)N=C2SC(C(=O)OC)=CC(=O)N2C1c1cccc(OC)c1 (centres undefined)	11.1	19879*	-1.7	-0.5	4.9	-3.5
COc1cccc(CNC(=O)C2C3C=CC4(CN(Cc5ccccc5)C(=O)C24)O3)c1OC (centres undefined)	-8.3	.	.	.	.	.
O=C(Nc1ccc(C(F)(F)F)cc1)c1cccn(Cc2ccc3c(c2)OC(F)(F)O3)c1=O	0.0	15928	-1.0	0.5	-1.1	-3.9
O=S1(=O)CC2c3ccccc3CN2CN1C1CCCC1 (centres undefined)	0.4	.	.	.	.	.
COCCCOc1cc(NCc2ccccc2)c2ncn(C(C)C)c2c1	6.7	3176	-9.1	-0.3	.	-6.4
CCOC(=O)N1CCN(C(=O)CCc2c(C)nc3c(c(C)nn3-c3ccc(C)c(C)c3)c2C)CC1	-18.5	20186*	-8.0	-0.8	-5.2	-4.5
Cc1cnc(C)c(N2CCC(C(=O)NCc3cccs3)CC2)n1	1.2	3253	-0.9	0.2	4.0	-3.6
O=C(O)c1ccccc1NS(=O)(=O)c1ccc(NN=Cc2ccc(F)cc2)c([N+](=O)[O-])c1	.	4296	0.2	0.2	.	-3.0
CC(=O)c1c(C)[nH]c(C(=O)COC(=O)c2ccc(C)s2)c1C	5.4	4308	-1.7	-0.5	.	-8.7
CCCCNC(=O)C[C@@H]1C[C@@]2(C(=O)OC)CC(C)(C)CC=C2N(CCc2ccc(OC)c(OC)c2)C1=O	0.9	.	.	.	.	.
Cc1ccc(C(CC(=O)N2CCNCC2)c2ccccc2)c(O)c1C (centres undefined)	5.7	2861	0.3	0.4	-1.8	-15.1
SMILES	CCHF vOTU inh	Autofluor counter	Anthrax LF prot	BoNT A protease	3CLpro inhibitor	BoNT F protease
Cn1c(=O)cc(OCCCC(=O)Nc2ccccn2)c2ccccc21	-7.0	22529*	-2.2	1.1	0.6	-0.3
C[C@H](NC(=O)C1CC(=O)N(c2ccc3c(c2)OCCO3)C1)C(=O)NCc1ccco1 (some centres undefined)	24.2	5258	-1.3	0.3	-4.9	5.5
CC/C(=N\NC(N)=O)c1c(O)[nH]c(=O)[nH]c1=O	8.0	?	-16.8	-1.0	1.0	?
Cc1nn(Cc2ccc([N+](=O)[O-])cc2)c(=O)n1-c1ccccc1	-10.8	17702*	-10.2	?	-3.0	9.5
Cc1ccc(-c2nnc(Nc3ccccc3)c3ccccc23)cc1S(=O)(=O)NCC1CCCO1 (centres undefined)	8.6	21430*	-0.9	3.2	-9.2	3.1
Cc1ccc(NC(=O)CSc2nc3ccccc3c3nc4ccccc4n23)cc1	-9.2	19179*	-0.3	0.4	3.7	1.2
CCNC(=S)N/N=C/c1ccc(OCC(=O)Nc2ccc(C)cc2)cc1	.	20930*	-4.2	-1.0	-0.9	-5.1
O=C(COc1ccccc1Cl)Nc1ccc(N2CCN(C(=O)c3ccccc3)CC2)cc1	8.8	?	2.2	-0.2	0.7	6.1
CN(CC(=O)Nc1cc(C(F)(F)F)ccc1-n1cncn1)Cc1ccccc1N1CCOCC1	3.8	3460	3.4	0.2	.	6.7
O=Cc1ccc(-n2cccn2)cc1	9.4	4964	-5.6	-1.7	5.7	-3.8
CCNC(=S)N/N=C/c1ccc(OCCOc2ccccc2C)cc1	-11.3	23540*	4.0	1.3	-5.6	-1.4
O=[N+]([O-])c1cccc(/C=C/c2nc(C=Nc3ccc4ccccc4c3)c(O)o2)c1	-5.2	17170*	1.6	-2.3	-3.0	2.5
Cc1nn(-c2ccccc2)c(C)c1C(=O)OCC(=O)N1CCN(S(=O)(=O)c2ccccc2)CC1	2.6	21834*	-3.3	?	6.4	1.1
N#C/C(=C/c1ccc(Sc2nc3ccccc3[nH]2)o1)c1ccccc1F	-6.7	16534*	-2.2	?	8.0	-4.2
S=c1nc(-c2ccc(Cl)cc2)[nH][nH]1	-4.0	3952	-16.3	2.5	-3.3	?
CCOC(=O)C1=C(C)NC2=C(C1c1ccc([N+](=O)[O-])cc1)S(=O)(=O)c1ccccc12 (centres undefined)	-6.8	17917*	-1.5	?	-1.5	6.1
N#Cc1ccc(C(=O)N2CCN(c3ncccn3)CC2)cc1	-21.2	2917	17.3	2.2	-3.7	14.6
CC(=O)c1ccc(O)c(CSC2=NCCS2)c1	5.8	3154	1.3	-0.3	2.3	-0.7
Cc1cc(NS(=O)(=O)c2ccc(NC(=O)COc3ccccc3C(C)C)cc2)no1	19.9	4414	-13.3	-0.1	5.6	-10.5
CNc1c([N+](=O)[O-])cnn1-c1ccc(C)cc1	7.7	23938*	-6.8	-0.8	-4.1	-1.3
O=C(N/N=C/c1ccccc1)c1cc(=O)[nH]c2ccccc12	0.7	1970	0.0	0.5	4.8	1.3
Cc1nc2ncnn2c(C)c1CCC(=O)NC(C)c1ccc2c(c1)OCCO2 (centres undefined)	-7.1	22862*	-0.7	-1.0	3.5	-0.7
Cc1cc(C)c2nc(-c3ccccn3)cc(C(=O)Nc3ccc(S(=O)(=O)Nc4cc(C)on4)cc3)c2c1	-5.0	16205*	-7.0	?	2.5	-2.0
CCOC(=O)N1CCN(C(=O)CN(c2ccc(Oc3ccccc3)cc2)S(C)(=O)=O)CC1	10.3	4294	-5.2	-0.1	4.3	0.6
Cc1c(C(=O)NCc2ccc(F)cc2)sc(=O)n1Cc1ccccc1	-5.2	5667	-1.7	-0.8	.	-7.5
COC(=O)[C@]12C[C@H](CC(=O)NCc3cccs3)C(=O)N(Cc3ccco3)C1=C[C@H](C(C)(C)C)O[C@@H]2C	13.4	.	.	.	.	.
